# Measurements published in PubChem BioAssay AID2796 (The Scripps Research Institute Molecular Screening Center, 2010).
# Hit rate of the full screen: of about 320,000 compounds, about 8,000 (2.5%) were called active. Rule as the data show it: active = activation above about 47%; inactive = the rest. Shown is part of a subset that was picked to be rich in actives.
# Target: Aryl hydrocarbon receptor (Homo sapiens) (UniProt P35869)
# Experiment: AHR activators, primary screen, cell-based, luminescence, luciferase reporter, human (AID 2796);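 also: 0% = vehicle wells and 100% = reference agonist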
# Settings: AHR-responsive luciferase reporter cells, at 5 µM, hits give high values
# Chain of Aryl hydrocarbon receptor (Homo sapiens) (P35869 whole entry, looked up): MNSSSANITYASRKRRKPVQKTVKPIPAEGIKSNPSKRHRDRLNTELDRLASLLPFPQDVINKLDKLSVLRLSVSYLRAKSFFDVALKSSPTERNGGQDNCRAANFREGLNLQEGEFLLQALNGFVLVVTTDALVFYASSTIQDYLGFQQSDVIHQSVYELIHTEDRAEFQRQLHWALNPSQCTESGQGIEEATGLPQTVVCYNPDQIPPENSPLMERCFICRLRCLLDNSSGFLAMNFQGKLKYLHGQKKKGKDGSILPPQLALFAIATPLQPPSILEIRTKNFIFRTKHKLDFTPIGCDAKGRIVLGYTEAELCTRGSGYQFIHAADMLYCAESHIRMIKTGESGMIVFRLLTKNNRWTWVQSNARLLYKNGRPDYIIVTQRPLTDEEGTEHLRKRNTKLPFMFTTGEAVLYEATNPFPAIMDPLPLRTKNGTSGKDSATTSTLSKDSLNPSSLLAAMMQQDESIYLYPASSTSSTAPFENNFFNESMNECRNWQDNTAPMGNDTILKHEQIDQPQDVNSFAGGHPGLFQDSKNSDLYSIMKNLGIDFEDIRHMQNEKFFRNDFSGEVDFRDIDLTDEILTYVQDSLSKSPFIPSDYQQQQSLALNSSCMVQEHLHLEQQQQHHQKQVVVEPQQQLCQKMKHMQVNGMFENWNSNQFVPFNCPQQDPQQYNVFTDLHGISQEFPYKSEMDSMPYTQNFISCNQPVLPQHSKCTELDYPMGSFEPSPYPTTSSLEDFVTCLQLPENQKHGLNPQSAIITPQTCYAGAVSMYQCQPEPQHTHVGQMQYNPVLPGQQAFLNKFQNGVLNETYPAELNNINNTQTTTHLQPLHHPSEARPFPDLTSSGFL
row,Structure (SMILES),activation
1,Cc1ccc2c(N)c(C(=O)c3ccccc3)sc2n1,46.1% (inactive)
2,COc1cc(C2OC(c3cc(OC)c(OC)c(OC)c3)C(C)C2C)cc(OC)c1OC (stereo not drawn),3.59% (inactive)
3,Cc1cc(Br)ccc1NC(=O)CN(C)C(=O)CN1C(=O)NC2(CCCC2)C1=O,1.62% (inactive)
4,O=C(Nc1ccc(C(=O)N2CCCCC2)cc1)c1cccc([N+](=O)[O-])c1,-1.69% (inactive)
5,Cn1c(=O)c(Sc2ccc(Cl)cc2)c(O)c2ccccc21,6.8% (inactive)
6,COc1cccc(-c2nnc(SCCOc3ccc4c(C)cc(=O)oc4c3)o2)c1,-2.36% (inactive)
7,COc1cc2nc(Cl)nc(NCCO)c2cc1OC,-0.57% (inactive)
8,CCOc1ccc(OCC)c(NC(=O)CN(C)S(=O)(=O)c2cccc3nsnc23)c1,53.7% (active)
9,COc1ccc(C)cc1-n1nnnc1SCc1nc2ccccc2c(=O)[nH]1,24.9% (inactive)
10,COc1ccc2nc(Nc3nc4cc5c(cc4s3)OCCO5)sc2c1,53.1% (active)
11,COc1ccc(Cl)cc1NC(=O)CN(C)C(=O)c1cc2ccccc2cc1OC,19.4% (inactive)
12,CCCC(=O)Nc1nnc(CC(=O)OCC)s1,3.91% (inactive)
13,CCOC(=O)c1ccc2[nH]c3c(c2c1)CCCC3NC=O (stereo not drawn),115% (active)
14,CCOc1ccc(CN2CCN(Cc3ccon3)CC2CCO)cc1 (stereo not drawn),7.62% (inactive)
15,CC(=O)Nc1nc(N(C)C)nc(N(C)C)n1,-2.86% (inactive)
16,NS(=O)(=O)c1ccc(N=Nc2c(O)[nH]c3ccc(Br)cc23)cc1,-10.5% (inactive)
17,O=C(CN(C(=O)CNC(=O)c1cccs1)c1cccc(F)c1)NC1CCCCC1,1.69% (inactive)
18,Cc1cc(SCC(=O)NCCN2C(=O)CSC2=O)nc2ccccc12,55.3% (active)
19,COc1cccc(-c2nc3cc(C)ccc3o2)c1,83.1% (active)
20,CC(C)C(=O)Nc1ccc2oc(=O)ccc2c1,1.62% (inactive)
21,CCc1ccc2oc(-c3ccc(N)cc3)nc2c1,78.3% (active)
22,CCC1=C/C(=C\c2ccc3c(c2)OCO3)C(=O)S1,1.47% (inactive)
23,COc1ccc2cc(C(=O)O)n(CC(=O)c3ccccc3)c2c1,18.9% (inactive)
24,Cc1cccc(C)c1NC(=O)CNC(=O)Cc1ccc(Br)cc1,5.24% (inactive)
25,COc1ccccc1N1CCN(C(=O)Cn2nnc(-c3cccs3)n2)CC1,4.18% (inactive)

row,Structure (SMILES),activation
1,COc1ccc2oc(C(=O)OCC(=O)N(CC(C)C)c3c(N)n(Cc4ccccc4)c(=O)[nH]c3=O)c(C)c2c1,-3.35% (inactive)
2,C/C(=N\NC(=O)c1cccnc1)c1ccc(-n2ccnc2)cc1,94.3% (active)
3,Cn1c(N2CCOCC2)c(C=O)c2ccccc21,1.65% (inactive)
4,COc1cccc(N(Cc2nnc3n2CCCCC3)C(=O)Nc2ccccc2F)c1,8.31% (inactive)
5,CCOc1cccc(C(=O)Nc2cnn(Cc3ccccc3)c2)c1,47.8% (active)
6,CCC(=O)Nc1sc(C(=O)Nc2ccccc2)c(C)c1C(=O)OC,-2.8% (inactive)
7,COc1ccccc1C(=O)Nn1c(-c2cccs2)nc2ccccc2c1=O,13.9% (inactive)
8,COCc1cc(C)nc(SCC(=O)Nc2cccc(C)c2)c1C#N,2.83% (inactive)
9,O=C(O)CSc1c2c(nc3cc(C(=O)Nc4cccc(C(F)(F)F)c4)ccc13)CCCC2,-2.1% (inactive)
10,CN(CC(=O)Nc1ccc(F)cc1)CC(=O)N1CCCCC1,3.11% (inactive)
11,Cc1ccc(-n2[nH]c(C)c(/C=N/NC(=O)c3cccc([N+](=O)[O-])c3)c2=O)cc1C,15.9% (inactive)
12,COc1ccccc1C(=O)NCCC(=O)NN1C(=O)NC2(CCCCC2)C1=O,-0.92% (inactive)
13,COc1cc(NC(=O)c2ccc3c(c2)OCO3)ccc1NC(=O)c1cccs1,12.8% (inactive)
14,COc1ccc2nc(NC(=O)[C@@H]3CCCN3C(=O)c3cccs3)sc2c1,23.1% (inactive)
15,CC1CN(C(=O)c2ccc3c(c2)OCO3)OC(c2ccccc2)O1 (stereo not drawn),3.64% (inactive)
16,CC1Cc2ccccc2N1CC(=O)Nc1ccc(S(N)(=O)=O)cc1 (stereo not drawn),3.1% (inactive)
17,CCSc1ccccc1C(=O)NCc1ccc(OC)cc1,-0.68% (inactive)
18,COc1cc(/C=C/C(=O)OCC(=O)NC2CC2)cc(OC)c1OC,1.12% (inactive)
19,CCc1ccccc1NC(=O)/C(=C/c1ccccc1)c1ccccc1,0.15% (inactive)
20,Cn1c2ccccc2c2c(C(=O)N3CCN(c4ccc(F)cc4)CC3)cn(C3CCCC3)c(=O)c21,12.2% (inactive)
21,O=C(CN1CCN(c2nc(-c3ccccc3)cs2)CC1)NCc1ccc2c(c1)OCO2,0.54% (inactive)
22,COc1cccc(NC(=O)COc2cc(C)cc3oc(=O)cc(C)c23)c1,12.3% (inactive)
23,CCN(CC)C(=O)COc1coc(CN2CCN(Cc3ccccc3)CC2)cc1=O,-1.36% (inactive)
24,CC(C)CNc1ncnc2c1cnn2Cc1ccc(Cl)cc1,0% (inactive)
25,Cc1ccc(C2Nc3cccc4cccc(c34)N2)cc1,30.3% (inactive)

row,Structure (SMILES),activation
1,COC(C[C@@H]1O[C@@H]1C(=O)[C@H](C)OCc1ccccc1)OC,-0.2% (inactive)
2,COCCCNC(=O)c1ccc(CNS(=O)(=O)c2ccc(NC(C)=O)cc2)cc1,0.77% (inactive)
3,CCN(CC(=O)Nc1ccc(OC)cc1)C(=O)CSCc1ccc(C)cc1,0.1% (inactive)
4,C=CCC1(C(=O)N(C)Cc2ccccc2)CCN(C(=O)OC(C)(C)C)CC1,5% (inactive)
5,O=C(Nc1cccc(-n2cnnn2)c1)c1cccnc1,4.54% (inactive)
6,Cc1nn(Cc2ccc(Cl)cc2)c(Cl)c1/C=N/NC(=O)CNc1ccccc1F,25% (inactive)
7,O=C(NC(CC(=O)N1CCN(c2ccccc2)CC1)c1ccccc1)c1ccccc1Cl (stereo not drawn),-0.75% (inactive)
8,O=C(Nc1ccc(N2CCOCC2)nc1)c1c(F)cccc1F,-5.89% (inactive)
9,CCCCCCC(=O)Nc1nc(C)c(-c2csc(Nc3cc(Cl)ccc3OC)n2)s1,40.2% (inactive)
10,Oc1ccc(-c2[nH]ncc2-c2nc3ccccc3s2)c(O)c1,48.9% (active)
11,CCC1C(=O)c2ccccc2N(C)C1=O (stereo not drawn),9.44% (inactive)
12,O=C(c1ccc2c(c1)OCO2)N1CCOCC1,0.36% (inactive)
13,CCOc1ccccc1CN1CCN(C2CCC2)CC1CCO (stereo not drawn),-2.26% (inactive)
14,COc1ccc2nc(Nc3nc(-c4ccncc4)cs3)sc2c1,107% (active)
15,CNC(=S)N1N=C(c2ccccc2)CC1c1ccc(Br)cc1 (stereo not drawn),1.39% (inactive)
16,CCOC(=O)C1=NNC2(c3ccc(Cl)cc3)C(=O)N(c3cc(C)cc(C)c3)C(=O)C12 (stereo not drawn),5.66% (inactive)
17,CCSc1nsc(NC(=O)Nc2cccc(C(C)=O)c2)n1,76.5% (active)
18,Nc1c(C(=O)c2cccs2)sc2nsc(SCCN3CCCCC3)c12,25.2% (inactive)
19,CC1(C)CC(CCC(=O)Nc2ccccc2Cl)C(=O)O1 (stereo not drawn),-0.84% (inactive)
20,CC(OC(=O)CN1C(=O)c2ccccc2C1=O)C(=O)c1ccccc1 (stereo not drawn),0.4% (inactive)
21,Cc1nn(C)c(Cl)c1CN1CCC(Oc2ccc(C(=O)N3CCCC3)cc2)CC1,-2.1% (inactive)
22,COc1ccc(-c2nc(-c3ccccc3)no2)c(OC)c1,70.8% (active)
23,COc1ccc(Cl)cc1C(=O)NNC(=S)NC1CCCC1,32.1% (inactive)
24,Cc1ccc(-n2nc3c(c2NC(=O)CCC2CCCCC2)CS(=O)C3)cc1 (stereo not drawn),18.5% (inactive)
25,COC(=O)c1ccc(/C=C/c2c(-c3ccc(OC)cc3)sc3ccccc23)cc1,51.7% (active)

row,Structure (SMILES),activation
1,Cc1ccc(N2C(=O)C(NC(=O)c3c(F)cccc3F)(C(F)(F)F)C3=C2CC(C)(C)CC3=O)cc1 (stereo not drawn),2.49% (inactive)
2,N#CC(=C1CCCC1)c1nc(-c2ccc(Cl)cc2)cs1,4.95% (inactive)
3,COc1ccccc1Cn1c(C)nnc1-c1cnn(C)c1N,4.53% (inactive)
4,COc1ccccc1CNC(=O)c1ccc(CS(=O)(=O)c2ccccc2)o1,-0.56% (inactive)
5,CC(=O)N[C@H]1[C@H]([C@H](O)[C@H](O)CO)OC(C(=O)O)=C[C@@H]1O,0.57% (inactive)
6,CCC(=O)Nc1nc2ccccc2n1Cc1ccccc1C,2.17% (inactive)
7,CC1CCN(Cc2nc(-c3ccc(Cl)cc3)no2)CC1,-0.15% (inactive)
8,CC(=O)Nc1cccc(Nc2nc(-c3cccs3)nc3ccccc23)c1,51.4% (active)
9,O=C(CN1CCN(S(=O)(=O)c2ccc(Cl)s2)CC1)NCc1ccc(Cl)cc1,-0.6% (inactive)
10,COc1cccc(C2c3[nH]c4ccccc4c3CCN2Cc2cccc(C)n2)c1 (stereo not drawn),17.2% (inactive)
11,O=C(Cc1c(F)cccc1Cl)Nc1ccc(-n2cnnn2)cc1,0.09% (inactive)
12,COc1cccc(-n2c(SCC(=O)NC3CCCCC3)nc3n[nH]c(C)c3c2=N)c1,104% (active)
13,Cc1ccc(C2(C(F)(F)F)N=C3Sc4cc(C)cc(C)c4N3C(=O)N2)cc1 (stereo not drawn),70.8% (active)
14,O=C(Nc1cccc(S(=O)(=O)NC2=NCCC2)c1)c1ccc(F)cc1F,1.17% (inactive)
15,CCN(CC(=O)Nc1ccc2c(c1)OCO2)S(=O)(=O)c1ccccc1,28.8% (inactive)
16,CC(NC(=O)CN(C)S(=O)(=O)c1ccc(F)cc1)C1CC2CCC1C2 (stereo not drawn),-0.07% (inactive)
17,Cc1ccccc1Nc1nc(-c2cccnc2)cs1,2.23% (inactive)
18,COc1ccc2c(c1)c(C(=O)N/N=C/c1cccs1)c(C)n2C,72.6% (active)
19,COCCSc1nnc(NC(=O)CCS(=O)(=O)Cc2ccccc2)s1,22.7% (inactive)
20,O=S(=O)(Nc1ncccn1)c1ccc(NS(=O)(=O)c2cccc(Cl)c2Cl)cc1,0.76% (inactive)
21,CCOC(=O)c1cc(C#N)c(N2CCCCC2)nc1-c1ccccc1,13.2% (inactive)
22,CCOc1ncccc1C(=O)NNC(=O)c1cccc(S(=O)(=O)Nc2ccccc2OC)c1,-1.36% (inactive)
23,COc1ccc(N(C(=O)CNC(=O)c2ccco2)C(C(=O)NCC2CCCO2)c2ccccc2)cc1Cl (stereo not drawn),-0.46% (inactive)
